Here are results for 7 compounds from PubChem BioAssay (NCI).

Assay in all cases: NCI-60 one-dose screen, 48 h (100 = growth as untreated, 0 = no growth, -100 = all killed)
For experiment [1], the system named is DU-145 prostate. The settings on record: 10 µM unless noted.
The subject of experiment [2] is K-562 leukemia. The settings on record: 10 µM unless noted.
Experiment [3] concerns MALME-3M melanoma. The conditions noted are these: 10 µM unless noted.
Experiment [4] relates to MDA-MB-231 breast. The settings on record: 10 µM unless noted.
In experiment [5] the test system is RXF 393 renal. The settings on record: 10 µM unless noted.
Experiment [6] deals with SF-268 CNS. The settings on record: 10 µM unless noted.
For experiment [7], the system named is SF-295 CNS. The settings on record: 10 µM unless noted.
For experiment [8], the system named is SF-539 CNS. The conditions noted are these: 10 µM unless noted.
In experiment [9] the test system is UACC-257 melanoma. The settings on record: 10 µM unless noted.
Experiment [10] deals with M14 melanoma. The conditions noted are these: 10 µM unless noted.
Experiment [11] concerns HCT-15 colon. The settings on record: 10 µM unless noted.
Experiment [12] has as its system HT29 colon. The settings on record: 10 µM unless noted.
The test system of experiment [13] is SNB-75 CNS. The conditions noted are these: 10 µM unless noted.
Experiment [14] deals with SNB-19 CNS. The conditions noted are these: 10 µM unless noted.
Experiment [15] deals with U251 CNS. The settings on record: 10 µM unless noted.
For experiment [16], the system named is PC-3 prostate. The settings on record: 10 µM unless noted.
Experiment [17] concerns SK-MEL-5 melanoma. The conditions noted are these: 10 µM unless noted.
In experiment [18] the test system is UACC-62 melanoma. The conditions noted are these: 10 µM unless noted.
Experiment [19] deals with LOX IMVI melanoma. The settings on record: 10 µM.
The subject of experiment [20] is SK-MEL-28 melanoma. The settings on record: 10 µM unless noted.

About 83,000 compounds went through this panel and 20% of them were active in at least one assay; those are over-represented in the sample as a whole.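 Percent growth is the endpoint: 0 to 100 indicates growth inhibition (40 means 60% inhibition), 0 means no net growth, and negative values indicate cell death.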 A number with no mark means an inactive call. The source made the active and inactive calls. Rule for the calls: active = growth percent below 10; inactive = the rest.

As for `O=C(CN1C(=O)/C(=C/c2ccccc2F)SC1=S)N1CCOCC1`, the growth is 56.3% in [1]; 19.2% in experiment [2]; 51.8% in experiment [3]; 92% in experiment [4]; 71.8% in [5]; 99.1% in [6]. Also, the growth in experiment [7] is 108%; in [8], 82.3%; in experiment [9] it was 89.6%; in [10], 79.4%; in experiment [11], 29.4%; in [12], 87.1%. Further, the growth was 106% in [13]; 91% in experiment [14]; 91.8% in experiment [15]; 95.1% in experiment [16]; 93.9% in experiment [17]; 76.2% in experiment [18]. In addition, the results for the growth in experiment [19] and in experiment [20] were 38% and 86.4%, respectively.

In the case of `Cn1cc(-c2nc(N)nnc2-c2c[nH]c3ccc(Br)cc23)c2cc(Br)cnc21`, the growth is 14.2% in experiment [1]; 0.943% (active) in [2]; 4.82% (active) in [3]; 11.4% in [4]; -8.55% (active) in experiment [5]; 10.9% in [6]. The growth in experiment [7] is 11.4%; in experiment [8], -9.44% (active); in experiment [9], 47.3%; in [10] it was 0.895% (active); in experiment [11] it was 3.67% (active); in [12] it was -31.5% (active). Moreover, the growth in [13] is -0.672% (active); in experiment [14], 33.9%; in [15] it was 8.22% (active); in experiment [16] it was 3.39% (active); in experiment [17], -63.5% (active); in experiment [18], 8.26% (active). The growth in [19] is 17.3%; in experiment [20], 27.1%.

In the case of `Cc1cccc(-c2nc(Nc3cccc(S(N)(=O)=O)c3)c3ccccc3n2)c1`, the growth in experiment [1] was 57.3%; in experiment [2], 10.2%; in [3], 75%; in experiment [4], -13.6% (active); in experiment [5], 29.2%; in experiment [6] it was 46.2%. In addition, the growth was 20.2% in experiment [7]; -9.93% (active) in [8]; 87% in [9]; 54% in [10]; 9.69% (active) in [11]; 38.4% in experiment [12]. Further, the growth in experiment [13] was 80.3%; in experiment [14] it was 51.4%; in [15], 36.3%; in experiment [16], 39.8%; in experiment [17], 56.5%; in experiment [18], 49.9%. The growth in experiment [19] was 7.14% (active); in [20], 57.7%.

With `COc1cc(/C=C2\C(=N)N=C(SCc3nc4ccccc4[nH]3)NC2=O)ccc1O`, the growth in experiment [1] was 108%; in [2], 103%; in [3], 91.1%; in experiment [4], 86.4%; in [5], 113%; in [6], 111%. The growth in experiment [7] is 101%; in [8], 99.2%; in experiment [9] it was 105%; in [10] it was 95.4%; in [11], 96.3%; in experiment [12], 110%. Further, the growth was 102% in experiment [13]; 104% in experiment [14]; 105% in experiment [15]; 94.2% in [16]; 98.5% in experiment [17]; 89% in [18]. The growth was 88% in [19] and 110% in experiment [20].

Consider `CCS(=O)(=O)N1CCCC(C(=O)Nc2nc3ccc(NC(=O)c4ccc(F)c(OC)c4F)cc3s2)C1` (stereo not given), for which the growth in experiment [1] was 77.2%; in [2], 38.6%; in experiment [3] it was 67.9%; in [4] it was 81.7%; in [5], 26.9%; in [6], 68.5%. Besides, the growth was 48.8% in experiment [7]; 57.6% in experiment [8]; 37.4% in [9]; 78.5% in experiment [10]; 51% in experiment [11]; 69.2% in [12]. The growth was 62.5% in experiment [13]; 78.9% in [14]; 65.9% in experiment [15]; 50.6% in experiment [16]; -7.02% (active) in [17]; 58.2% in experiment [18]. Moreover, the growth in experiment [19] was 67.6%; in [20], 78.6%.

Take `COc1ccc2c(c1)c(-c1cc(N)n3nc(-c4cn(C)c5ccccc45)cc3n1)cn2C`: the growth in experiment [1] was -58% (active); in experiment [2], 2.2% (active); in [3], -76.5% (active); in experiment [4] it was -53.8% (active); in [5], -82.2% (active); in experiment [6] it was -56.5% (active). Further, the growth was -73.3% (active) in experiment [7]; -87.6% (active) in [8]; -67.8% (active) in experiment [9]; -83% (active) in [10]; -80.1% (active) in experiment [11]; -64.6% (active) in experiment [12]. The growth in experiment [13] was -66.3% (active); in [14], 4.07% (active); in experiment [15], -80% (active); in experiment [16], -20.5% (active); in experiment [17] it was -58.3% (active); in experiment [18] it was -58.4% (active). Also, the results for the growth in experiment [19] and in experiment [20] were -87.1% (active) and -92.2% (active), respectively.

Consider `O=C(O)Cn1c(O)c(/C=C2/C=c3cc4c(cc3=NC2=O)OCCO4)sc1=S`, for which the growth is 118% in experiment [1]; 106% in [2]; 100% in [3]; 103% in experiment [4]; 117% in experiment [5]; 118% in experiment [6]. The growth in experiment [7] is 94.6%; in [8] it was 107%; in experiment [9], 108%; in experiment [10], 111%; in experiment [11] it was 98.5%; in [12], 119%. Further, the growth in experiment [13] was 101%; in [14], 97.9%; in experiment [15], 109%; in experiment [16], 106%; in experiment [17], 107%; in experiment [18] it was 94.8%. Also, the growth in [19] is 93.6%; in experiment [20], 116%.
